In PubChem BioAssay AID1159580 (chemical genetic matrix, 2015):
The campaign covered roughly 5,500 compounds. About 2,000 (36%) were called active. Inconclusive results (about 18%) are left out. No stated cut-off is given here; in the data, active means normalized growth mostly below about 0.91 (no sharp cut-off); inconclusive means no clear call, values can overlap the other calls; inactive means mostly above about 0.92. The list shows a part of the results.

Test: chemical genetic growth profiling, strain panel (AID 1159580);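 further: tested at 20 µM; growth read once vehicle control cultures reached saturation at 30 °C; 1 = growth at the plate median or of vehicle wells; lower values mean less growth of the strain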
Conditions: S. cerevisiae deletion strains, growth OD
[1] = locus YAL040C, strain CLN3, hits give low values
[2] = locus YCL061C, strain MRC1 (second series), hits give low values
[3] = locus YDR363W, strain ESC2, hits give low values
[4] = locus YER002W, strain NOP16, hits give low values
[5] = locus YNL175C, strain NOP13, hits give low values
[6] = locus YNL197C, strain WHI3, hits give low values
[7] = locus YNL224C, strain SQS1, hits give low values
[8] = locus YOR083W, strain WHI5 (second series), hits give low values
[9] = locus YPL241C, strain CIN2, hits give low values

Measured: normalized growth

CCCC[C@@]1(C2CCCC2)Cc2cc(OCC(=O)O)c(Cl)c(Cl)c2C1=O
inactive: locus YAL013W, strain DEP1, hits give low values 1.02 | [1] 1 | [2] 1 | [3] 0.989 | [4] 1.05 | locus YGR078C, strain PAC10, hits give low values 1.02 | locus YGR229C, strain SMI1, hits give low values 1.03 | locus YMR263W, strain SAP30, hits give low values 1 | locus YNL153C, strain GIM3, hits give low values 1.01 | [5] 0.986 | [6] 0.959 | [7] 0.989 | [8] 1 | [9] 1

C[C@@]1(C2CCCC2)Cc2cc(OCC(=O)O)c(Cl)c(Cl)c2C1=O
inactive: [1] 1 | [2] 1.01 | [3] 1.01 | [4] 1 | locus YMR307W, strain GAS1, hits give low values 1.01 | locus YNL128W, strain TEP1, hits give low values 1 | [5] 1 | [6] 1 | [7] 1 | locus YNL322C, strain KRE1, hits give low values 1 | [8] 1.01 | locus YPL055C, strain LGE1, hits give low values 1.01 | [9] 1.01
